DT40 TDP1 CPT: growth inhibition of DT40 Tdp1-/-;hTDP1 cells with camptothecin (screen for TDP1 inhibitors) | chicken DT40 Tdp1-/-;hTDP1 cells + 20 nM CPT, ATP luminescence, 48 h | Potency, µM (series often up to 46.2 µM), for inactives: top-dose activity change, negative = growth inhibition, actives largely listed as inhibitors | hit rate 12% among 420,000; note: potency is the fitted concentration of half-maximal effect; nearly all actives have a fitted effect of over 55% in size
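Chicken DT40 Tdp1-/- cells complemented with human TDP1, 400 cells/well, exposed to compounds plus 20 nM camptothecin for at least 48 h at 37 C; viability read as ATP content by CellTiter-Glo luminescence.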
HT1080 IDH1KD tx: kills HT-1080 cells with IDH1 knockdown | HT-1080 IDH1 knockdown viability, ATP luminescence, 48 h | hit rate 2% among 360,000 | Potency, µM (titrated, usually from 46.1 µM), for inactives: top-dose activity, negative = toxicity, actives largely listed as cytotoxic | AID 686971;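 note: potency is the fitted concentration of half-maximal effect; 0% = DMSO wells and -100% = cell-free medium wells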
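HT-1080-IDH1KD cells (IDH1 knocked down), 750/well in RPMI with 5% FBS, treated with compound 48 h at 37 degrees C. Viability by CellTiter-Glo luminescence, normalised to DMSO and no-cell wells; concentration-response curves classed.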
ALOX12 inh: inhibitors of human 12S-lipoxygenase ALOX12 | P18054 | purified 12hLO, xylenol orange hydroperoxide absorbance | Potency, µM (doses to about 108 µM), without a hit: at the top dose activity change, negative = inhibition, actives largely listed as inhibitors | hit rate 1.1% among 580,000 | AID 1671190; note: potency is the fitted concentration of half-maximal effect
Target sequence (P18054 whole entry, looked up): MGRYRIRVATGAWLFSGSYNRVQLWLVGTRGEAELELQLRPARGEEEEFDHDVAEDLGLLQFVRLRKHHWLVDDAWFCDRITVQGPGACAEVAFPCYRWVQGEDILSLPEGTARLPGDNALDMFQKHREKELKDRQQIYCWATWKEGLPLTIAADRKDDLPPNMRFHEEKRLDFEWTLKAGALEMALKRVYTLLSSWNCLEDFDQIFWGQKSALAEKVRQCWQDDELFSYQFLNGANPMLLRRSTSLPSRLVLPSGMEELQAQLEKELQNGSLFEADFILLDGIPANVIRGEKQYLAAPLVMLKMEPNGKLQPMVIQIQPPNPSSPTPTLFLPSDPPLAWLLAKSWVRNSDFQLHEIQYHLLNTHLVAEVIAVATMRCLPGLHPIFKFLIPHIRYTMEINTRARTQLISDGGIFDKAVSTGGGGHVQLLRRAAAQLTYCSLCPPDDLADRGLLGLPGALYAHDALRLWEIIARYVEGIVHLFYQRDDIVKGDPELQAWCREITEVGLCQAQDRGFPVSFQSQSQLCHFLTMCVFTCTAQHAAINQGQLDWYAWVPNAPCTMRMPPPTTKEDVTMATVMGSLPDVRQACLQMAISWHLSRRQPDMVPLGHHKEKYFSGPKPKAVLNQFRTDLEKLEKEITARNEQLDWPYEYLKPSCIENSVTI
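Purified human 12hLO (150 nM final) in 25 mM Hepes, 0.01% Triton X-100, pH 7.0 was preincubated 15 min at room temperature with compound. Then 40 uM arachidonic acid was added, 30 min. Hydroperoxide was read by Fe-XO absorbance ratio 573/405 nm.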
DT40 TDP1 no CPT: qHTS for Inhibitors of human tyrosyl-DNA phosphodiesterase 1 (TDP1): qHTS in cells in absence of CPT | DT40 Tdp1-/- hTDP1 cells, no CPT, ATP luminescence, 48 h | hit rate 15% among 420,000 | Potency, µM (series often up to 46.2 µM), for the others: at the highest dose activity change, negative = growth inhibition, usual class: inhibitors; note: potency is the fitted concentration of half-maximal effect; nearly all actives have a fitted effect of over 55% in size
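Seeded 400 DT40-hTDP1 cells/well (vehicle DMSO, no 20 nM CPT); pinned compounds; ≥48 hr at 37 °C; CellTiter-Glo luminescence as viability measure.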
IL-1B inflam inh: inhibitors of inflammasome signaling (IL-1 beta secretion) | THP-1 LPS/ATP IL-1B secretion, AlphaLISA, 16 h; active compounds read low | activity change, % at 57.5 µM | hit rate 4.7% among 360,000 | AID 743279; in the data active = activity change below about -50%; inconclusive = mostly about -30% to -49%
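THP-1 cells pretreated 1 hr with compounds (up to 57.5 uM final), then stimulated with LPS (250 ng/mL final) plus ATP (1.25 mM final); secreted IL-1B measured by AlphaLISA after 16 hr, decreased signal indicating inhibition.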
HT1080-NT tox: kills 2HG-producing HT-1080-NT fibrosarcoma cells. HT-1080-NT fibrosarcoma viability, CellTiter-Glo ATP luminescence, 48 h. Potency, µM (doses to about 46.1 µM), without a hit: at the top dose activity, negative = less viability, usual class: cytotoxic. hit rate 1.6% among 360,000;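 note: NT is the 2HG producing partner of a matched IDH1 knockdown line; potency is the fitted concentration of half-maximal effect; 0% = DMSO-treated cells and -100% = media-only wells without cells; nearly all actives have a fitted effect of over 55% in size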
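Viability by CellTiter-Glo luminescence after 48 h compound exposure at 37C of HT-1080-NT cells (750/well, RPMI, 5% FBS). % activity scaled between DMSO wells and medium-only wells, then curve-fitted and categorized by curve class.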
* marks the source's active call; other numbers are inactive results; i = inactive; ? = inconclusive; / = not tested or not shown; [ ] = dose if it differs, or a comment. The full list was thinned out, with hits kept by preference. Unless noted, calls come from the whole dose curve; as a rule, active = well fitted curve in the direction sought with a large enough effect; inconclusive = small, poorly fitted or top-dose-only effect, or another doubt; inactive = no such curve, though single readings can be large; an effect the other way counts as inactive or inconclusive. Unless noted, % is set by controls: 0 for no effect and ±100 for the full control effect.

SMILES	DT40 TDP1 CPT	HT1080 IDH1KD tx	ALOX12 inh	DT40 TDP1 no CPT	IL-1B inflam inh	HT1080-NT tox
Cc1cccc2c(C(=O)N3CCN(c4ccccc4)CC3)cc(-c3ccncc3)nc12	2.59µM*	1.3µM*	0.0%	2.91µM*	5.6	1.3µM*
CCn1ccc(C(=O)N2CCC3(CC2)CC(c2nc(C)no2)N(C)C3)n1 (stereo not given)	/	/	35.6%	/	/	/
COc1cccc(C(=O)N2CCN(C(=O)c3cccc4ccccc34)CC2)c1OC	?	7.1%	-15.2%	?	2.2	6.0%
Cc1ccccc1-c1ccc2ncnc(NCCN3CCOCC3)c2c1	5.8µM*	/	?	7.31µM*	/	/
CC(=O)c1ccc(-c2cnc3c(NC=O)cc(-c4ccc(C(=O)N5CCOCC5)cc4)cn23)cc1	16.4µM*	?	-8.7%	20.6µM*	0.0	?
CC(C)Cn1c(-c2ccco2)n[nH]c1=S	-5.3%	?	10µM*	-3.6%	14.4	?
CCCC/C(O)=C1\C(=O)CC(C)(C)CC1=Nc1ccc(OC)cc1	?	-1.5%	-1.6%	?	?	-1.9%
N#Cc1ccc(C(C(=O)NC2CCCCC2)n2c(=O)c(-c3cc4ccccc4[nH]3)nc3ccccc32)cc1 (stereo not given)	14.6µM*	-21.2%	-16.9%	14.6µM*	-2.2	-24.6%
Cc1ccc(C2=CC(=O)CC(C)(C)C2=O)cc1	/	/	9.6%	/	/	/
O=C(Nc1nccs1)[C@@H]1C[C@@H](c2ccc(F)cc2)N([S+](=O)([O-])c2ccccc2)C1	/	/	71.2%[176 µM]	/	/	/
c1ccc(-c2cc(-c3nc4ccccc4[nH]3)c3ccccc3n2)cc1	?	?	-10.5%	?	-66.7*	-28.6%
Cn1cc(CN2C[C@@H](F)[C@@H](OCc3nc4ccccc4n3C)C2)c2ccccc21	/	/	31.0%[176 µM]	/	/	/
COc1cccc(NC2c3ccccc3C(=O)N2Cc2ccco2)c1 (stereo not given)	20.6µM*	-2.3%	9.0%	23.1µM*	0.0	-5.0%
O=C(Nc1ccccc1)Nc1ccc(Br)c(Cl)c1	?	-18.2%	-0.5%	16.4µM*	?	-10.8%
NCCSC12CC3CC(CC(C3)C1)C2	/	/	-2.2%	/	/	/
CCc1nc2ccc(C(=O)Nc3ccc(OC)c(OC)c3)cn2c1N(C)C(=O)Cc1ccccc1	14.6%	14.8%	2.6%	-2.9%	-2.9	9.1%
Cc1cc(C)nc(NC(=S)Nc2cccc(Cl)c2Cl)c1	-16.4%	22.2%	-28.6%	-23.4%	0.0	23.5%
CC(=O)c1cccc(-c2cnc3c(NC=O)cc(-c4ccc(C(=O)N5CCOCC5)cc4)cn23)c1	?	-29.4%	-6.4%	?	52.2	?
COC(=O)[C@@]12C[C@@H](CC(=O)NCc3cccc(C(F)(F)F)c3)C(=O)N(Cc3cccc4ccccc34)C1=CCC(C)(C)C2	16.4µM*	?	5.8%	16.4µM*	0.0	?
COc1ccc(/C=N\Nc2ccccn2)c(OC)c1	2.3%	-8.0%	15.8%	14.3%	-16.5	-2.0%
COc1cc2c(NC3CCN(C)CC3)nc(N3CCCN(C)CC3)nc2cc1OCCOCCN(C)C	?	/	/	-29.4%	/	/
OCCC1CN(Cc2c(O)ccc3ccccc23)CCN1CCc1ccccc1 (stereo not given)	?	1.0%	7.08µM*	?	-5.9	-17.6%
C/C(=C\c1ccccc1)C(=O)N1CCN(Cc2ccc3c(c2)OCO3)CC1	-19.9%	-2.1%	0.0%	-14.5%	-68.8*	-21.6%
CCOc1ccc(NC(=O)c2c(NC(=O)CNCCN3CCOCC3)sc3c2CCC3)cc1	?	-23.3%	i	14.6µM*	-11.1	-4.4%
COc1cccc(S(=O)(=O)CCOC2CCCCC2C)c1 (stereo not given)	/	/	31.0%	/	/	/
CCC(=O)N1CCc2cc(Br)cc(S(=O)(=O)N3CCCC(C(=O)NCc4ccc(C)cc4)C3)c21 (stereo not given)	16.4µM*	/	-21.2%	16.4µM*	/	/

Assay outcomes: PubChem BioAssay, National Center for Advancing Translational Sciences (NCATS)
